# In PubChem BioAssay (EPA / NIEHS):
# “And” between values parts separate entries of the source, which are not always exact repeats. Equal entries are not always repeated. Inconclusive results are not listed. The source made the active and inactive calls. The calls were made as follows: active = hit-call score of the fitted dose curve at least 0.9, where 1 is the maximum; inconclusive = response in the unintended direction; inactive = score below 0.9.
# Legend:
# [1] = target: human Matrix Metalloproteinase-9 (MMP9), MMP9 (gene 4318) (UniProt P14780); assay: NVS_ENZ_hMMP9: NovaScreen (NVS) Enzymatic Assay for human Matrix Metalloproteinase-9 (MMP9) (AID 2283190);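 also: cell-free recombinant MMP9 protease activity read by fluorescent substrate signal; active means inhibition seen as loss of fluorescence signal versus DMSO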
# How it was run: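 Screening concentration 25 uM, duplicate wells, then dose series for confirmation. Cell-free enzymatic reaction measured by fluorescence intensity 1 h post-dosing; decreased signal versus DMSO taken as activity.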
# [2] = target: human Phosphoinositide 3-kinase alpha (PI3Ka), PIK3CA (gene 5290) (UniProt P42336); assay: NVS_ENZ_hPI3Ka: NovaScreen (NVS) Enzymatic Assay for human Phosphoinositide 3-kinase alpha (PI3Ka) (AID 2283196)
# How it was run: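 Duplicate single-point screen (25 uM), then singleton dose-response (max 50 uM) for compounds meeting the threshold. Cell-free kinase reaction, 1 h; fluorescent mobility-shift readout.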
# [3] = target: human Phosphodiesterase 5 (PDE5), PDE5A (gene 8654) (UniProt O76074); assay: NVS_ENZ_hPDE5: NovaScreen (NVS) Enzymatic Assay for human Phosphodiesterase 5 (PDE5) (AID 2283194)
# How it was run: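 Recombinant human PDE5 with specific substrate, read 1 h after dosing by fluorescence with electrophoretic mobility-shift separation of substrate and product. Initial single-concentration duplicate screen at 25 uM, actives followed in concentration series; loss of activity versus DMSO.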
# [4] = target: human Protein Tyrosine Phosphatase Non-receptor Type 6 (PTPN6), PTPN6 (gene 5777) (UniProt P29350); assay: NVS_ENZ_hPTPN6: NovaScreen (NVS) Enzymatic Assay for human Protein Tyrosine Phosphatase Non-receptor Type 6 (PTPN6) (AID 2283210)
# How it was run: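 Cell-free assay with recombinant PTPN6 expressed in SF9 cells, fluorescent substrate, product separated from substrate by electrophoretic mobility shift; read 1.33 hours after dosing. Primary screen in duplicate at 25 uM, actives retested in concentration series; DMSO baseline.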
# [5] = target: Collagenase 3 (Homo sapiens) (UniProt P45452); assay: NVS_ENZ_hMMP13: NovaScreen (NVS) Enzymatic Assay for human Matrix Metalloproteinase-13 (MMP13) (AID 2283182)
# How it was run: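 Recombinant MMP13 cleaving fluorescent substrate, cell-free, measured 1 h after dosing. Primary duplicate screen at 25 uM; actives tested in concentration-response up to 50 uM; loss of signal relative to DMSO.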
# [6] = target: human Matrix Metalloproteinase-3 (MMP3), MMP3 (gene 4314) (UniProt P08254); assay: NVS_ENZ_hMMP3: NovaScreen (NVS) Enzymatic Assay for human Matrix Metalloproteinase-3 (MMP3) (AID 2283185)
# How it was run: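 Cell-free recombinant human MMP3 activity, fluorescence intensity read 1 h after dosing. Primary screen duplicate at 25 uM, actives retested in concentration series; loss of signal vs DMSO baseline.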
# [7] = target: human Mitogen- and Stress-activated Protein Kinase-1 (Msk1), RPS6KA5 (gene 9252) (UniProt O75582); assay: NVS_ENZ_hMsk1: NovaScreen (NVS) Enzymatic Assay for human Mitogen- and Stress-activated Protein Kinase-1 (Msk1) (AID 2283187)
# How it was run: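 Recombinant kinase with fluorescent substrate; product separated by electrophoretic mobility shift, read 1 h after dosing. Screened in duplicate at 25 uM; hits (e.g. ≥30% inhibition) tested in concentration–response up to 50 uM. DMSO baseline.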
# [8] = target: human Phosphodiesterase 4A1 (PDE4A1), PDE4A (gene 5141) (UniProt P27815); assay: NVS_ENZ_hPDE4A1: NovaScreen (NVS) Enzymatic Assay for human Phosphodiesterase 4A1 (PDE4A1) (AID 2283191)
# How it was run: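 Cell-free recombinant human PDE4A1 with fluorescent substrate; product separated by electrophoretic mobility shift, 1 h. Screened at 25 uM, then up to 50 uM in concentration-response; loss of signal fitted against DMSO.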
# [9] = target: cAMP-dependent protein kinase catalytic subunit alpha (Homo sapiens) (UniProt P17612); assay: NVS_ENZ_hPKA: NovaScreen (NVS) Enzymatic Assay for human Protein Kinase A (PKA) (AID 2283192)
# How it was run: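 Recombinant human PKA with specific fluorescent substrate, product separated by electrophoretic mobility shift, read 1 h after dosing. Primary screen at 25 uM in duplicate; actives then run in concentration-response up to 50 uM, activity relative to DMSO.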
# [10] = target: human Protein Tyrosine Phosphatase Non-receptor Type 1 (PTPN1), PTPN1 (gene 5770) (UniProt P18031); assay: NVS_ENZ_hPTPN1: NovaScreen (NVS) Enzymatic Assay for human Protein Tyrosine Phosphatase Non-receptor Type 1 (PTPN1) (AID 2283201)
# How it was run: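 Cell-free fluorogenic-substrate activity assay on recombinant enzyme, read 1.33 h after dosing by fluorescence and electrophoretic mobility shift; loss of signal vs DMSO baseline. Primary screen in duplicate at 25 uM, hits then run in concentration-response up to 50 uM.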
# [11] = target: Tyrosine-protein phosphatase non-receptor type 11 (Homo sapiens) (UniProt Q06124); assay: NVS_ENZ_hPTPN11: NovaScreen (NVS) Enzymatic Assay for human Protein Tyrosine Phosphatase Non-receptor Type 11 (PTPN11) (AID 2283202)
# How it was run: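 Recombinant human PTPN11 activity on a fluorescent substrate, with substrate/product separated by electrophoretic mobility shift; read 0.5 h after dosing, loss of signal vs DMSO. Duplicate 25 uM screen, then concentration-response up to 50 uM.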
# [12] = target: Tyrosine-protein phosphatase non-receptor type 13 (Homo sapiens) (UniProt Q12923); assay: NVS_ENZ_hPTPN13: NovaScreen (NVS) Enzymatic Assay for human Protein Tyrosine Phosphatase Non-receptor Type 13 (PTPN13) (AID 2283205)
# How it was run: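 Cell-free assay of recombinant human PTPN13 with a fluorescent substrate, product separated by electrophoretic mobility shift and read 0.5 h after dosing. Primary screen at 25 uM in duplicate, then concentration-response up to 50 uM. Loss of signal fitted against DMSO.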
# [13] = target: Tyrosine-protein phosphatase non-receptor type 14 (Homo sapiens) (UniProt Q15678); assay: NVS_ENZ_hPTPN14: NovaScreen (NVS) Enzymatic Assay for human Protein Tyrosine Phosphatase Non-receptor Type 14 (PTPN14) (AID 2283206)
# How it was run: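 Cell-free recombinant human PTPN14 with fluorescent substrate, read 0.5 h after dosing by fluorescence and electrophoretic mobility shift separating substrate from product. Primary screen at 25 uM in duplicate; hits run to 50 uM maximum; loss of signal versus DMSO.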
# [14] = target: human Protein Tyrosine Phosphatase Receptor Type M (PTPRM), PTPRM (gene 5797) (UniProt P28827); assay: NVS_ENZ_hPTPRM: NovaScreen (NVS) Enzymatic Assay for human Protein Tyrosine Phosphatase Receptor Type M (PTPRM) (AID 2283215)
# How it was run: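 Cell-free recombinant PTPRM with fluorogenic substrate; product separated from substrate by electrophoretic mobility shift and read by fluorescence, 1.33 h after dosing. Primary screen single concentration (25 uM) in duplicate; actives retested in concentration series; loss of signal versus DMSO.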
# [15] = target: human Sirtuin 2 (SIRT2), SIRT2 (gene 22933) (UniProt Q8IXJ6); assay: NVS_ENZ_hSIRT2: NovaScreen (NVS) Enzymatic Assay for human Sirtuin 2 (SIRT2) (AID 2283217)
# How it was run: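 Cell-free recombinant human SIRT2, fluorescent substrate with product separated by electrophoretic mobility shift, 1 hr. Screened in duplicate at 25 uM; hits rerun singly in concentration-response up to 50 uM, relative to DMSO.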
# [16] = target: human Sirtuin 1 (SIRT1), SIRT1 (gene 23411) (UniProt Q96EB6); assay: NVS_ENZ_hSIRT1: NovaScreen (NVS) Enzymatic Assay for human Sirtuin 1 (SIRT1) (AID 2283219)
# How it was run: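 Cell-free recombinant SIRT1 with a fluorescent substrate; substrate and product separated by electrophoretic mobility shift and read by fluorescence intensity, 1 h after dosing. Primary screen at 25 uM in duplicate; hits re-run in concentration-response up to 50 uM, relative to DMSO.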
# [17] = target: Mitogen-activated protein kinase 3 (Homo sapiens) (UniProt P27361); assay: NVS_ENZ_hMAPK3: NovaScreen (NVS) Enzymatic Assay for human Mitogen-Activated Protein Kinase 3 (MAPK 3) (AID 2283177)
# How it was run: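 Cell-free enzymatic assay with recombinant protein and specific substrate; fluorescence and electrophoretic mobility shift read-out 1 h after dosing. Primary screen duplicate at 25 uM; actives then run in concentration-response up to 50 uM, loss of signal versus DMSO.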
# [18] = target: human Matrix Metalloproteinase-7 (MMP7), MMP7 (gene 4316) (UniProt P09237); assay: NVS_ENZ_hMMP7: NovaScreen (NVS) Enzymatic Assay for human Matrix Metalloproteinase-7 (MMP7) (AID 2283183)
# How it was run: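 Cell-free fluorescence enzymatic assay read 1 h after compound addition, activity loss analyzed against DMSO. Primary duplicate testing at 25 uM; compounds meeting threshold rerun in singleton concentration-response up to 50 uM.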
# [19] = target: human Matrix Metalloproteinase-2 (MMP2), MMP2 (gene 4313) (UniProt P08253); assay: NVS_ENZ_hMMP2: NovaScreen (NVS) Enzymatic Assay for human Matrix Metalloproteinase-2 (MMP2) (AID 2283184)
# How it was run: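 Cell-free recombinant MMP2 activity with a fluorescent substrate, read 1 h after dosing. Primary screen in duplicate at 25 uM; actives then run in concentration series; loss of signal fitted versus DMSO.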
# [20] = target: human Protein Tyrosine Phosphatase Receptor Type F (PTPRF), PTPRF (gene 5792) (UniProt P10586); assay: NVS_ENZ_hPTPRF: NovaScreen (NVS) Enzymatic Assay for human Protein Tyrosine Phosphatase Receptor Type F (PTPRF) (AID 2283213)
# How it was run: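 Cell-free fluorescence enzyme assay with recombinant protein and substrate; product separated by electrophoretic mobility shift. Read 1 h after dosing, single 25 uM duplicate screen, then concentration-response up to 50 uM; loss of signal vs DMSO.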
# Sequence of human Matrix Metalloproteinase-9 (MMP9), MMP9 (gene 4318) (P14780 whole entry, looked up): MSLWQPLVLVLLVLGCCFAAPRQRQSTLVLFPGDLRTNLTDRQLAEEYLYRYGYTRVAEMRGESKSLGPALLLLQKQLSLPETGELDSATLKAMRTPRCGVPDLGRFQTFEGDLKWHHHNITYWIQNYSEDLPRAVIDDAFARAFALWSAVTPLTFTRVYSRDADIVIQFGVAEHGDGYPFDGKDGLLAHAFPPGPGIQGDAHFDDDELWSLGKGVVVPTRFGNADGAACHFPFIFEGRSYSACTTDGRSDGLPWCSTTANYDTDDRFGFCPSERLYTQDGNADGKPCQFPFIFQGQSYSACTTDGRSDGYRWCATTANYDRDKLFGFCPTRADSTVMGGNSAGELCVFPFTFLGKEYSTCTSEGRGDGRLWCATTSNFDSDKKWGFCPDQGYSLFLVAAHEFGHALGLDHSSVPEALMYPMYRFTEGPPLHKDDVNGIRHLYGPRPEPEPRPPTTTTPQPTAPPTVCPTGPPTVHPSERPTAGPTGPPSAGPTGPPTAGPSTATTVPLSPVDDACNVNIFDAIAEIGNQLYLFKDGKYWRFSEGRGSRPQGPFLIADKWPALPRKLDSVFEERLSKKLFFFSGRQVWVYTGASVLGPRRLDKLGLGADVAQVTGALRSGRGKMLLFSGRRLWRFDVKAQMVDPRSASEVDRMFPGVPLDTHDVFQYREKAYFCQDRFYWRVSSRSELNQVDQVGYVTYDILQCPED
# Sequence of human Protein Tyrosine Phosphatase Receptor Type M (PTPRM), PTPRM (gene 5797) (P28827 whole entry, looked up): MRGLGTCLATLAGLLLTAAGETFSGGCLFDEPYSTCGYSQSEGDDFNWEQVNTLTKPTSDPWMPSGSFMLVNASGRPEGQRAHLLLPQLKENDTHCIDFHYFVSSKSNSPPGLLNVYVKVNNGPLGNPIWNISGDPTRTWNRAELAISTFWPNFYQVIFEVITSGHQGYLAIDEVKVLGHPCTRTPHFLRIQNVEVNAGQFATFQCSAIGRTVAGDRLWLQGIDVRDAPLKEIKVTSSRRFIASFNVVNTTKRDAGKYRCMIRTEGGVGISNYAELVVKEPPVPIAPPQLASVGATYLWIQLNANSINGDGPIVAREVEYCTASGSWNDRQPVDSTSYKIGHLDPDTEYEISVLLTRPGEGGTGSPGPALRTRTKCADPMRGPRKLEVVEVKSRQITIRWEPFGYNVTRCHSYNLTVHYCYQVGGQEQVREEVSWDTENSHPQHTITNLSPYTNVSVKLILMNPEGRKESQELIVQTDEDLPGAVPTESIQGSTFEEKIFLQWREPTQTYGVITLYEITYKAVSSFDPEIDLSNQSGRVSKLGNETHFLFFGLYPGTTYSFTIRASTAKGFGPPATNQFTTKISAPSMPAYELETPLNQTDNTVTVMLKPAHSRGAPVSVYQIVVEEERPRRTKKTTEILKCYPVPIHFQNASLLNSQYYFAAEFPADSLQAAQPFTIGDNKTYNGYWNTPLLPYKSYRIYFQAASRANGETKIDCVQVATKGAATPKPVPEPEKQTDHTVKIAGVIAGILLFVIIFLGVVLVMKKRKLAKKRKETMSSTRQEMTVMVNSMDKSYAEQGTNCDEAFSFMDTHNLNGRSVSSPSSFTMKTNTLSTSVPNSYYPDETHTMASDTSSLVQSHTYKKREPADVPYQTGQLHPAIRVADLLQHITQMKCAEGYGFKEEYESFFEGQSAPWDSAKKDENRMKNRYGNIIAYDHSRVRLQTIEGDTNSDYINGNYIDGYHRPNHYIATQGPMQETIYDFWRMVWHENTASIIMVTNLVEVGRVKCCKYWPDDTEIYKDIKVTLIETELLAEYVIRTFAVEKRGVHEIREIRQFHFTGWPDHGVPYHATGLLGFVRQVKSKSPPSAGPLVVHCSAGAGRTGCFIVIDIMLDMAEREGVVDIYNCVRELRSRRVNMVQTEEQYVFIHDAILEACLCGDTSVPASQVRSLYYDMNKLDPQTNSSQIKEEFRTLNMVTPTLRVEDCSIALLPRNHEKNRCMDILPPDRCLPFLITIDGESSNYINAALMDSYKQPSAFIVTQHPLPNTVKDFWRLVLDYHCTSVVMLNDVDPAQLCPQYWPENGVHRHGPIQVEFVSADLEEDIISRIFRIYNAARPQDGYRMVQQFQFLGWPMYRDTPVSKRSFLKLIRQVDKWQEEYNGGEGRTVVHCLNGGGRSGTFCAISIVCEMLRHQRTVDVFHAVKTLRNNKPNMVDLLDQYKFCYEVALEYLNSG
# Sequence of human Phosphoinositide 3-kinase alpha (PI3Ka), PIK3CA (gene 5290) (P42336 whole entry, looked up): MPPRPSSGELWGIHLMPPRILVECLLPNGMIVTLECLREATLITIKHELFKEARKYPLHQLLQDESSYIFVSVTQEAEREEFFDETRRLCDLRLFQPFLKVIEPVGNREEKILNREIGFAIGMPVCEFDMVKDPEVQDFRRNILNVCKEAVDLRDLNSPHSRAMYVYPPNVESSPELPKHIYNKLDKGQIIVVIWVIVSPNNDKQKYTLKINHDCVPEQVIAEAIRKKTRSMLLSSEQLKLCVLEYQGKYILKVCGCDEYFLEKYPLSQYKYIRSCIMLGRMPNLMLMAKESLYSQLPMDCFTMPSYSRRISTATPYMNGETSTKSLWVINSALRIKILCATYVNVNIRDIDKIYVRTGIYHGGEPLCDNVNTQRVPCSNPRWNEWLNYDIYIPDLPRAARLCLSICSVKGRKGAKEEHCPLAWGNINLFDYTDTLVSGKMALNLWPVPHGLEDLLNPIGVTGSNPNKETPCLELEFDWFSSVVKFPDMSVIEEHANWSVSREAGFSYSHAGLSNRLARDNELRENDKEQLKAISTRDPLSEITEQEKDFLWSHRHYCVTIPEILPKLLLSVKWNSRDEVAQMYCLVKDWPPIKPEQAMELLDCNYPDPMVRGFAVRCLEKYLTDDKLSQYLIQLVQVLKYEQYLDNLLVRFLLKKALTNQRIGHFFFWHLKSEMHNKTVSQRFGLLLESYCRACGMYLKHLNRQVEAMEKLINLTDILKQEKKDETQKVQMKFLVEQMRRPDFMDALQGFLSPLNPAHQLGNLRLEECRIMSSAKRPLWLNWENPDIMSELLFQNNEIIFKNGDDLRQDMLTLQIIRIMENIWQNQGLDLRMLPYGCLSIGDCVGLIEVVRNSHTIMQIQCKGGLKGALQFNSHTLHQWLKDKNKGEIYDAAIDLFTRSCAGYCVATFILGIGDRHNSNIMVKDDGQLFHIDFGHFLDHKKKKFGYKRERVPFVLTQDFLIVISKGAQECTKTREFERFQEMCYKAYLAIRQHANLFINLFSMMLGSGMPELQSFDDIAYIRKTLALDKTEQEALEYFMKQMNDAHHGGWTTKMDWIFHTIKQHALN
# Sequence of Tyrosine-protein phosphatase non-receptor type 14 (Homo sapiens) (Q15678 whole entry, looked up): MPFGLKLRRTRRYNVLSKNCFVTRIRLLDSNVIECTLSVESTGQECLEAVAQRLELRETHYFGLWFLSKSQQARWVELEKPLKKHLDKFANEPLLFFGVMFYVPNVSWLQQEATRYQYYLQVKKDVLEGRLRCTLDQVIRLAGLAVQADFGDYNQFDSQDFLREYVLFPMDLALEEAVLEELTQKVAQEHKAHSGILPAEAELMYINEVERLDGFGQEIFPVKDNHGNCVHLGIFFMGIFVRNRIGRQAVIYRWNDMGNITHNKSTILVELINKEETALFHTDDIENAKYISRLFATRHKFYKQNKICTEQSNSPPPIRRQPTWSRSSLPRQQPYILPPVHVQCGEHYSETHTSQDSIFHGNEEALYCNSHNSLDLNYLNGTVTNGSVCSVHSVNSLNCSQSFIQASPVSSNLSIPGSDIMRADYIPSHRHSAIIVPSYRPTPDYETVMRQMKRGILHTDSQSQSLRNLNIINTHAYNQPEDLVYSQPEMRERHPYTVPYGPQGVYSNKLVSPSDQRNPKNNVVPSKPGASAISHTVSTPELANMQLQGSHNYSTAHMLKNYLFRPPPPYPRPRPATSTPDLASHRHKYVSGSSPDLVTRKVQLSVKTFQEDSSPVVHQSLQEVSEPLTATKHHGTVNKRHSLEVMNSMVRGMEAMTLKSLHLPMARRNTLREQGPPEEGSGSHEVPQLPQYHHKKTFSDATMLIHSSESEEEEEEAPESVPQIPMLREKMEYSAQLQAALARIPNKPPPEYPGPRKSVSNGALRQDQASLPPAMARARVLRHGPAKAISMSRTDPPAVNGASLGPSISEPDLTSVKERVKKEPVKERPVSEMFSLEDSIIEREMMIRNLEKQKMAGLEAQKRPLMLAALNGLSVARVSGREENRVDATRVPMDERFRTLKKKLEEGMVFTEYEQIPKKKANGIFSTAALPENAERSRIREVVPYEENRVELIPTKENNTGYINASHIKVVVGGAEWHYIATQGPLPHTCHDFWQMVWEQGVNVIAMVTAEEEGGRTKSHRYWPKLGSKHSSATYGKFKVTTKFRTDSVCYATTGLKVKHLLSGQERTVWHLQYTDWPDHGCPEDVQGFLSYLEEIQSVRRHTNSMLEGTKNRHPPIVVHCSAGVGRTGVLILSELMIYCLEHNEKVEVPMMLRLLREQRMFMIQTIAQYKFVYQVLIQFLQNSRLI
# Sequence of human Matrix Metalloproteinase-2 (MMP2), MMP2 (gene 4313) (P08253 whole entry, looked up): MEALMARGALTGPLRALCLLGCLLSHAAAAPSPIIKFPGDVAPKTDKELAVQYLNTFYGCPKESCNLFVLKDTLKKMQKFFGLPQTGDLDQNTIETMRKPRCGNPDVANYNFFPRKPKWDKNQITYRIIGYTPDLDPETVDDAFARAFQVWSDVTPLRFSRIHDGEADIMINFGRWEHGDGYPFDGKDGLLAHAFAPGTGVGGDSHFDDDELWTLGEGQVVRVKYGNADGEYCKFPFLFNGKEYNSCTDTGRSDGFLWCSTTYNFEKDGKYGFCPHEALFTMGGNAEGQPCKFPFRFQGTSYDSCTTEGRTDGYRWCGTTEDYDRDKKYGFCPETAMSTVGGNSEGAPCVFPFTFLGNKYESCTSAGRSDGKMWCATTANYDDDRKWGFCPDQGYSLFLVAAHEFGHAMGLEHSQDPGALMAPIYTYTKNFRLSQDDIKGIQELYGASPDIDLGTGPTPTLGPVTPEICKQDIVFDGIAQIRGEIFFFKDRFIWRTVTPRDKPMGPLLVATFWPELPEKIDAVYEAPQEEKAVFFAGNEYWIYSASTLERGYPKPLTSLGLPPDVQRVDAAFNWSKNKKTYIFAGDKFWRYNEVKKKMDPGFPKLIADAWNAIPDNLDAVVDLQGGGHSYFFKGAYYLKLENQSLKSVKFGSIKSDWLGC
compound,measurement,setting,value
CCOC(=O)C(=O)OCC,AC50,[1],4.5 µM (active)
same,outcome,[2],inactive
CCCCCCOC(C)=O,outcome,[2],inactive
C=CC(=O)OCCCCCC,outcome,[2],inactive
CCCCCCCCCO,AC50,[1],10.6 µM (active)
CCCCOCCOCCO,outcome,[3],inactive
same,outcome,[4],inactive
C=CC(=O)OCC(CO)(COC(=O)C=C)COC(=O)C=C,AC50,[1],10.5 µM (active)
same,outcome,[2],inactive
O=C(c1ccc(OCCN2CCCCC2)cc1)c1c(-c2ccc(O)cc2)sc2cc(O)ccc12,AC50,[5],17.4 µM (active)
same,outcome,[6],inactive
same,AC50,[7],22.1 µM (active)
same,outcome,[8],inactive
same,AC50,[9],16.7 µM (active)
same,AC50,[3],4.96 µM (active)
same,AC50,[10],5.48 µM (active)
same,AC50,[11],28 µM (active)
same,AC50,[12],30.9 µM (active)
same,outcome,[13],inactive
same,AC50,[14],37.9 µM (active)
same,outcome,[15],inactive
same,AC50,[16],17.8 µM (active)
O=C1OC2(c3ccc(O)cc3Oc3cc(O)ccc32)c2ccccc21,outcome,[2],inactive
Cc1ccc(C(C)(C)O)cc1,AC50,[1],4.24 µM (active)
same,AC50,[2],25 µM (active)
OCCN1CCOCC1,AC50,[1],4.96 µM (active)
CC(C)Cc1ccccc1,outcome,[2],inactive
Nc1ccc(N)c([N+](=O)[O-])c1,AC50,[1],4.96 µM (active) and 1.02 µM (active)
C=C(C)C(N)=O,outcome,[3],inactive
CC/C(=C(\c1ccccc1)c1ccc(OCCN(C)C)cc1)c1ccccc1,outcome,[17],inactive
same,AC50,[5],42.5 µM (active)
same,outcome,[18],inactive
same,outcome,[19],inactive
same,outcome,[7],inactive
same,outcome,[1],inactive
same,AC50,[8],27.9 µM (active)
same,outcome,[9],inactive
same,AC50,[2],16.1 µM (active)
same,AC50,[12],12.1 µM (active)
same,outcome,[13],inactive
same,outcome,[20],inactive
same,AC50,[14],13.9 µM (active)
CCCOC(=O)CC,AC50,[1],6.89 µM (active)
CC(C)(O)CCc1ccccc1,outcome,[1],inactive
S=c1[nH][nH]c(=S)s1,outcome,[2],inactive
COC(=O)c1ccc(C(=O)OC)cc1,outcome,[1],inactive
N#CCCCC(C#N)CCC#N (stereo not given),outcome,[2],inactive
C=CCOCC(O)CO (stereo not given),AC50,[1],1.68 µM (active)
CC(CO)c1ccccc1 (stereo not given),outcome,[2],inactive
C[C@]12CC[C@@H]3c4ccc(O)cc4CC[C@H]3[C@@H]1CC[C@@H]2O,outcome,[14],inactive
